Experimental data from PubChem BioAssay AID1159580 (chemical genetic matrix, 2015).
Values joined by “and” are separate entries in the source; they are usually repeats but may differ in a detail not shown here. Identical values can stand only once. About 2,000 (36%) of roughly 5,500 compounds were called active. Inconclusive results (about 18%) are left out. Rule as the data show it: active = normalized growth mostly below about 0.91 (no sharp cut-off); inconclusive = no clear call, values can overlap the other calls; inactive = mostly above about 0.92. This is one part of the list.

Assay: chemical genetic growth profiling, strain panel (AID 1159580);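 also: tested at 20 µM; growth read once vehicle control cultures reached saturation at 30 °C; 1 = growth at the plate median or of vehicle wells; lower values mean less growth of the strain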
Conditions: S. cerevisiae deletion strains, growth OD

Measured: normalized growth

CN1CCN(CCCN2c3ccccc3Sc3ccc(C(F)(F)F)cc32)CC1
active: locus YAL013W, strain DEP1, active compounds read low 0.065 and 0.82 | locus YAL021C, strain ccr4, active compounds read low 0.0696 | locus YAL026C, strain drs2, active compounds read low 0.0611 | locus YAL030W, strain snc1, active compounds read low 0.0651 | locus YBL061C, strain skt5, active compounds read low 0.0653 | locus YBR009C, strain hhf1, active compounds read low 0.0647 | locus YBR021W, strain FUR4, active compounds read low 0.102 | locus YBR023C, strain chs3, active compounds read low 0.0673 | locus YBR171W, strain sec66, active compounds read low 0.0984 | locus YBR229C, strain ROT2, active compounds read low 0.0712 | locus YBR231C, strain swc5, active compounds read low 0.0679 | locus YBR279W, strain paf1, active compounds read low 0.0731 | locus YCL011C, strain gbp2, active compounds read low 0.0652 | locus YCL016C, strain dcc1, active compounds read low 0.0786 | locus YCL029C, strain bik1, active compounds read low 0.0752 | locus YCL061C, strain MRC1, active compounds read low 0.0741 | locus YCL069W, strain vba3, active compounds read low 0.0697 | locus YCR088W, strain abp1, active compounds read low 0.0705 | locus YDL005C, strain med2, active compounds read low 0.412 | locus YDL035C, strain GPR1, active compounds read low 0.061 | locus YDL040C, strain nat1, active compounds read low 0.0906 | locus YDL074C, strain BRE1, active compounds read low 0.0975 | locus YDL101C, strain DUN1, active compounds read low 0.0711 | locus YDL134C, strain PPH21, active compounds read low 0.0567 | locus YDL192W, strain arf1, active compounds read low 0.0649 | locus YDR001C, strain nth1, active compounds read low 0.0725 | locus YDR069C, strain doa4, active compounds read low 0.0695 | locus YDR101C, strain arx1, active compounds read low 0.0878 | locus YDR137W, strain rgp1, active compounds read low 0.261 | locus YDR150W, strain NUM1, active compounds read low 0.0679 | locus YDR159W, strain sac3, active compounds read low 0.0958 | locus YDR162C, strain NBP2, active compounds read low 0.0537 | locus YDR195W, strain ref2 0.141 | locus YDR297W, strain sur2, active compounds read low 0.0695 | locus YDR318W, strain mcm21, active compounds read low 0.0756 | locus YDR334W, strain swr1, active compounds read low 0.0668 | locus YDR335W, strain msn5, active compounds read low 0.0678 | locus YDR363W, strain ESC2, active compounds read low 0.87 | locus YDR388W, active compounds read low 0.0596 | locus YDR392W, strain spt3, active compounds read low 0.0857 | locus YDR502C, strain sam2, active compounds read low 0.0724 | locus YEL003W, strain gim4, active compounds read low 0.0619 | locus YEL037C, strain rad23, active compounds read low 0.0674 | locus YEL061C, strain CIN8 (second series), active compounds read low 0.0766 | locus YEL061C, strain CIN8, active compounds read low 0.0589
inactive: locus YAL040C, strain CLN3, active compounds read low 0.989 | locus YCL061C, strain MRC1 (second series), active compounds read low 0.969 | locus YDL185W, strain tfp1, active compounds read low 0.936
